Methyltransferases: Primary Screen for Target Class Profiling of Small Molecule Inhibitors of Methyltransferases; purified enzyme, MTase-Glo SAH luminescence; hits give low values; calls only at 40 µM; 25,000 compounds, 3.9% hits; AID 1745853, 2022; call rule not given here
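Each enzyme was reacted with SAM and its substrate, with compounds tested once at 40 uM; SAH formed was read by MTase-Glo luminescence.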
Of the large screens only hits and unclear results are named; the others gave an inactive call. Only a selection was taken, and hits are over-represented in it overall.

Cc1ccc(Cn2c(=O)c3ccccc3n3c(CCC(=O)NCCCN4CCOCC4)nnc23)cc1	none
CCCCN1C(=O)c2cc3ccccc3n2CC1(C)C(=O)NC1CCCCC1 (stereo not drawn)	none
Cc1ccccc1CCN1C(=O)c2ccc(-c3ccco3)n2CC1(C)C(=O)NC1CCCCCCC1 (stereo not drawn)	none
CCCn1c(=O)c2ccc(C(=O)NC(C)CC)cc2n2c(SCC(=O)c3ccc(OC)cc3)nnc12 (stereo not drawn)	none
COc1ccc(CCNc2ncnc3c2CN(C2CCC2)C(=O)N(C)C3)cc1	none
C=C(C(=O)O)[C@H]1C[C@]2(C)C(=O)CC[C@]23O[C@H]1C[C@@H]3C	Methyltransferases active
CC(C)Cn1c(=O)c2ccc(C(=O)NC3CCCCC3)cc2n2c(=O)n(CC(N)=O)nc12	none
COc1ccc(C(=O)Nc2ccc3c(c2)C(=O)N(C)C2=NCCN23)cc1	none
COc1ccccc1NC(=O)c1sc(=S)n2c1[nH]c(=O)c1cc(Cl)ccc12	none
CCC(C)NC(=O)c1ccc2c(=O)n(Cc3ccccc3)c3nn(Cc4ccc(C)cc4)c(=O)n3c2c1 (stereo not drawn)	none
O=C(CNC(=O)c1cccc(C(F)(F)F)c1)N[C@@H]1CCN(Cc2ccc(Cl)cc2)C1	none
CN(C)CCN1C(=O)c2ccc(-c3ccco3)n2CC1(C)C(=O)NC1CCCCCCC1 (stereo not drawn)	none
Cn1c(=O)c2ccc(C(=O)NC3CCCC3)cc2n2c(=O)n(Cc3c(F)cccc3Cl)nc12	none
CC(C)Oc1ccc(CN2C(=O)c3cc4occc4n3CC2(C)C(=O)NC2CCCCCC2)cc1 (stereo not drawn)	none
NC(=O)c1cccc2[nH]c(-c3ccc(C4CCCN4)cc3F)nc12 (stereo not drawn)	Methyltransferases active
O=C(Cn1nc2n(Cc3ccc(F)cc3)c(=O)c3ccccc3n2c1=O)c1ccccc1	none
COc1ccc(-c2nnc(-c3ccc(Cl)c(S(=O)(=O)N4CCCCC4)c3)o2)cc1OC	none
COc1ccccc1CNC(=O)C1(C)Cn2cnc(C(=O)N3CCCC3)c2C(=O)N1C1CC1 (stereo not drawn)	none
C=C(C(=O)O)[C@@H]1CC[C@H](C)[C@@H]2CC(=O)C(C)=C2C1	Methyltransferases active
NS(=O)(=O)c1ccc(Nc2nc(OCC3CCCCC3)c3[nH]cnc3n2)cc1	Methyltransferases active
CCCc1nc2c3ccccc3n(CC(=O)N3CCN(c4ccc(F)cc4)CC3)c(=O)n2n1	none
C=C(C)C(=O)O[C@H]1[C@H]2C(=C)C(=O)O[C@@H]2/C=C(\CO)CC/C=C(/C=O)[C@@H]1O	none
COCCCNC(=O)C1(C)Cn2nc(-c3ccccc3)cc2C(=O)N1c1cccc(Cl)c1C (stereo not drawn)	none
COCCNC(=O)CCc1nnc2n(Cc3ccccc3Cl)c(=O)c3ccccc3n12	none
CCc1ccc(CN2C(=O)c3cc4ccccc4n3CC2(C)C(=O)NCc2ccccc2)cc1 (stereo not drawn)	none
O=C(c1ccc2c(=O)nc3c(-c4ccccc4)n[nH]n3c2c1)N1CCN(c2ccc(F)cc2)CC1	none
O=C(NCc1ccc(Cl)cc1)c1ccc2c(=O)[nH]c3c(C(=O)NC4CCCC4)sc(=S)n3c2c1	Methyltransferases active
CCCN1C(=O)c2c(C(=O)NCc3ccc(F)cc3)ncn2CC1(C)C(=O)NCc1ccc(F)cc1 (stereo not drawn)	none
COc1ccc(-c2cc3n(n2)CC(C)(C(=O)NCc2ccccc2)N(CCc2ccc(SC)cc2)C3=O)cc1 (stereo not drawn)	none
CCC(C)NC(=O)c1ccc2c(=O)n(CC(C)C)c3nn(Cc4cccc(F)c4)c(=O)n3c2c1 (stereo not drawn)	none
CC(=O)N1CCN(C(=O)c2ccc3oc(-c4ccccn4)nc3c2)CC1	none
CC(=O)c1c(C)cc(O[C@@H]2O[C@H](CO)[C@@H](O)[C@H](O)[C@H]2O)cc1O	none
Cn1c(=O)n(C)c2cc(S(=O)(=O)Nc3ccc(Cl)cc3)ccc21	none
CCn1c2ccccc2c2cc(Nc3ccnc(NCCCN4CCOCC4)n3)ccc21	Methyltransferases active
COC(=O)c1cc2n(n1)CC(C)(C(=O)NC1CCC(C)CC1)N(Cc1ccc(OC(C)C)cc1)C2=O (stereo not drawn)	none
CCCNC(=O)NS(=O)(=O)c1ccc(Cl)cc1	none
CC1(C(=O)NC2CCCCC2)Cn2c(ccc2-c2ccco2)C(=O)N1CCN1CCOCC1 (stereo not drawn)	none
O=C(CCn1ccc2cc(S(=O)(=O)N3CCCCC3)ccc21)NC1CCCC1	none
Cc1cccc(CN2C(=O)c3ccc(-c4ccco4)n3CC2(C)C(=O)NC2CCCCC2)c1 (stereo not drawn)	none
Cn1c(=O)c2ccc(C(=O)NC3CCCCC3)cc2n2c(=O)n(CC(=O)c3cccc(Cl)c3)nc12	none
CC1(C(=O)NC2CCCCC2)Cn2c(ccc2-c2ccccc2)C(=O)N1CCc1cccs1 (stereo not drawn)	none
CSc1ccc(CN2C(=O)c3cc4ccccc4n3CC2(C)C(=O)NCCCOC(C)C)cc1 (stereo not drawn)	none
CC1=CC(=O)[C@@]2(C(C)C)C[C@@H]12	Methyltransferases active
OC[C@H]1O[C@@H](OCCc2ccc(O)cc2)[C@H](O)[C@@H](O)[C@@H]1O	none
CCCn1c(C)cnc1CC1CCCN(S(=O)(=O)c2cc(OC)ccc2OC)C1 (stereo not drawn)	none
COc1ccccc1CNC(=O)c1ccc2c(=O)nc3c(-c4ccc(C)cc4)n[nH]n3c2c1	none
CCc1cc2c(cc3n2CC(C)(C(=O)NC2CCCCCC2)N(CCCN(CC)CC)C3=O)s1 (stereo not drawn)	none
CCOc1ccc(CN2C(=O)c3nc4ccccc4n3CC2(C)C(=O)NC2CCC(C)CC2)cc1 (stereo not drawn)	none
CC1(C(=O)NC2CCCCC2)Cn2c(ccc2-c2ccccc2)C(=O)N1Cc1cccc(F)c1 (stereo not drawn)	none
CCCn1c(=O)c2ccc(C(=O)NC(C)C)cc2n2c(SCC(=O)Nc3ccccc3C)nnc12	none
Cc1cc2c(cc3n2CC(C)(C(=O)NC2CCCCCCC2)N(Cc2cccc(Cl)c2)C3=O)o1 (stereo not drawn)	none
CC[n+]1c(/C=C/C=C2/N(C)c3ccccc3C2(C)C)sc2ccccc21	Methyltransferases active
CC1(C)CC[C@@]2(C(=O)O[C@@H]3O[C@H](CO)[C@@H](O)[C@H](O)[C@H]3O)C(C1)C1=CCC3[C@@]4(C)CC[C@@H](O[C@@H]5O[C@H](C(=O)O)[C@@H](O[C@@H]6OC[C@@H](O)[C@H](O)[C@H]6O)[C@H](O[C@@H]6OC[C@](O)(CO)[C@H]6O)[C@H]5O)C(C)(C)C4CC[C@@]3(C)[C@]1(C)C[C@H]2O (stereo partly drawn)	none
COc1ccc(OC)c(CN2C(=O)c3cc4ccccc4n3CC2(C)C(=O)NCc2ccccc2)c1 (stereo not drawn)	none
CC(C)c1ccc(NS(=O)(=O)c2cc3c(cc2Cl)n(C)c(=O)n3C)cc1	none
CCCNc1ccc2ncc(-c3ccc4[nH]ncc4c3)n2n1	Methyltransferases active
CCCCNc1ncc2c(-c3ccc(CN4CCN(C)CC4)cc3)cn(C3CCC(O)CC3)c2n1 (stereo not drawn)	none
OC[C@H]1O[C@@H](O[C@H]2[C@H](OCc3ccccc3)O[C@H](CO[C@@H]3OC[C@@H](O)[C@H](O)[C@H]3O)[C@@H](O)[C@@H]2O)[C@H](O)[C@@H](O)[C@@H]1O	none
COc1ccc(C(=O)N[C@@H]2CN(C(=O)Nc3cccc(C(F)(F)F)c3)CCC[C@H]2O)cc1	none
CNC(=O)c1cc2n(n1)CC(C)(C(=O)NC1CCCCCC1)N(C)C2=O (stereo not drawn)	none
CCCn1c(=O)c2cc(F)ccc2n2c(SCC(=O)Nc3cccc(OC)c3)nnc12	none
COc1ccc2cc3n(c2c1)CC(C)(C(=O)NCC1CCCO1)N(Cc1ccc(F)cc1)C3=O (stereo not drawn)	none

Screens deposited in PubChem BioAssay by National Center for Advancing Translational Sciences (NCATS).
